Screening results (PubChem BioAssay)
D2 PAM-1: positively modulates the human D2 dopamine receptor allosterically | P14416 | HEK293 T-REx D2, calcium flux, EC20 dopamine potentiation | potentiation, % at 10 µM | 340,000 tested, 0.34% active;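 active = potentiation over 3 SD above the plate norm, cut at about 30% in these data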; also: 0% is about no effect
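Potentiation of an EC20 dopamine calcium response measured kinetically over 180 s, after a preceding 180 s compound-only read flagging agonists. Cells: inducible Hek293 Trex D2 line, 4000/well, cultured overnight at 30 C before dye loading.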
D2 ag-1: human D2 receptor agonism in beta-arrestin assay. DiscoveRx PathHunter D2 beta-arrestin, luminescence, 90 min; 100% = 57 uM dopamine signal. P14416. 360,000 tested, 0.084% active. activation, % (test concentration not listed); in the data active = activation above about 40%; inconclusive = between about 15% and that limit
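DiscoveRx PathHunter D2 beta-arrestin cells (2,100/well) attached overnight, then compound-stimulated 90 min at 37 C in HBSS/10 mM HEPES/0.1% Tween-20 buffer; beta-galactosidase complementation read by luminescence after 1 h at ambient temperature. Dopamine 57 uM final (EC100) as control.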
Apoferritin bind: binds horse apoferritin like a general anesthetic. apoferritin/1-aminoanthracene competitive binding, fluorescence. Potency, µM (doses to about 77.5 µM), for inactives: at the highest dose activity change, negative = displacement, actives largely listed as inhibitors. 350,000 tested, 0.074% active; also: potency is read from the fitted curve at half-maximal effect; % is scaled to controls: 0 for no effect and ±100 for the full control effect; nearly all actives have a fitted effect of over 20% in size
Target sequence (P02791 2-175 limits assumed): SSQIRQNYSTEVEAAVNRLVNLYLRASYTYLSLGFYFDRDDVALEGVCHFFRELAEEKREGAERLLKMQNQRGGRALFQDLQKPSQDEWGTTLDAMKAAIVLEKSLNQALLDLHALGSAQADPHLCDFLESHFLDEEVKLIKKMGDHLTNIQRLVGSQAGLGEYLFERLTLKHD
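10 uM apoferritin + 50% sat. 1-AMA, PBS; cpd 10 min RT; Ex380/Em535 endpoint; normalized to free probe vs complex; 4-param Hill fit; propofol titration as pos. ctrl.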
D2 ag-2: activates the human D2 dopamine receptor; P14416; HEK293 T-REx D2 cells, calcium flux agonist mode; activation, % at 2 µM; 340,000 tested, 0.53% active; AID 485358;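 active = activation over 3 SD above normal in the single-dose calcium agonist read, cut at about 30% in these data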; also: 0% is about no effect
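In this primary screen, compounds producing a positive calcium signal within 180 s of addition to tetracycline-induced, force-coupled HEK293 Trex D2 cells are flagged; cells are dye-loaded with a no-wash calcium kit beforehand.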
D2 antagonist: D2 dopamine receptor (human) antagonism. inhibition, % at 10 µM. 340,000 tested, 2% active. AID 485344. HEK293 TREx D2 cells, calcium flux, dopamine EC80; in the data active = inhibition above about 30%; inactive = below that, where a call was filed; also: 0% is about no effect
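Tetracycline-induced HEK293 T-REx cells expressing D2 force-coupled to calcium signalling were dye-loaded, exposed to compound for 180 s, then challenged with an EC80 of dopamine; calcium flux was followed kinetically for a further 180 s.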
D2 PAM-2: human D2 receptor positive allosteric modulation | P14416 | DiscoveRx D2 beta-arrestin cells, luminescence, 90 min; 100% = 57 uM dopamine signal | potentiation, % (test concentration not listed) | 360,000 tested, 0.23% active | AID 624464; in the data active = potentiation above about 50%; inconclusive = mostly about 30% to 49%
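D2 cells co-treated with compound plus 50 nM dopamine (EC20) for 90 min at 37 deg C to detect potentiation. Beta-arrestin recruitment was read as enzyme-fragment luminescence after 1 h at ambient temperature. Full response was set by 57 uM dopamine.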
D3 ag: activates human D3 dopamine receptor beta-arrestin recruitment; 2,300 tested, 4% active; Potency, µM (series often up to 76.9 µM), without a hit: top-dose activation, most hits filed as activators; shares compounds with D2 ag-2; DiscoveRx D3 beta-arrestin cells, luminescence, 90 min;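 also: potency is read from the fitted curve at half-maximal effect; 100% = dopamine control response; nearly all actives have a fitted effect of over 70% in size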
Target sequence (P35462 whole entry, looked up): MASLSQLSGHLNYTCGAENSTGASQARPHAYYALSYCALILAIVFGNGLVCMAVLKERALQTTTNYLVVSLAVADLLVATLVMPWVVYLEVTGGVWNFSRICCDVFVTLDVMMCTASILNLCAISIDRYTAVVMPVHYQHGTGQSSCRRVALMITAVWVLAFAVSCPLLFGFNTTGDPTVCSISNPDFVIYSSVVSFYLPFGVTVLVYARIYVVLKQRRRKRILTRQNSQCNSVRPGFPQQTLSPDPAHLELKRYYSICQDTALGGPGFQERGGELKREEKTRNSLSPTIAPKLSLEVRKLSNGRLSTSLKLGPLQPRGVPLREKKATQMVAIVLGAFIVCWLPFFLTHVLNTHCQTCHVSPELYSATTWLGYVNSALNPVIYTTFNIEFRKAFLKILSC
D2 ag-3: counter-screen for D3 agonists: human D2 dopamine receptor agonism. shares compounds with D2 ag-2. DiscoveRx PathHunter D2 beta-arrestin, luminescence, 90 min; response scale: percent relative to full dopamine signal. Potency, µM (series often up to 76.9 µM), for inactives: at the highest dose activation, actives largely listed as activators. 2,300 tested, 5.9% active. AID 720507; also: potency is read from the fitted curve at half-maximal effect; % of control where 0% means no effect; nearly all actives have a fitted effect of over 70% in size
* hit, by the source's call; ? = inconclusive; nt = no result shown. Rows were chosen to be rich in hits. Some 2.5% of all compounds tested hit in one or more screens of this group. Unless noted, calls follow the shape of the dose curve; as a rule, active = well fitted curve in the direction sought with a large enough effect; inconclusive = small, poorly fitted or top-dose-only effect, or another doubt; inactive = no such curve, though single readings can be large; an effect the other way counts as inactive or inconclusive.

SMILES	D2 PAM-1	D2 ag-1	Apoferritin bind	D2 ag-2	D2 antagonist	D2 PAM-2	D3 ag	D2 ag-3
CCOC(=O)N1CCC(NCCNC(=O)c2ccccc2Cl)CC1	3	2	-6%	0	56*	-1	-14%	12%
O=C(CCN1C(=O)COc2ccccc21)NCCN1CCN(c2ccccc2F)CC1	-24	2	-18%	36*	45*	-27	-5%	1%
CC(C)(C)c1ccccc1OCC(O)CN1CCN(c2ccccn2)CC1 (stereo unspecified)	-16	1	-15%	22	62*	0	?	27%
CS(=O)(=O)N(CCCC(=O)N1CCCCCC1)c1cccc(Cl)c1	8	-4	-8%	0	26	-10	-7%	-1%
CCN1CCC2(CC1)C(C#N)=C(N)Oc1c2sc2nc(C)cc(C)c12	-23	6	-16%	67*	53*	-16	16%	8%
Cc1cccc(NCC(=O)N/N=C\c2cccn2C)c1	0	-1	-6%	0	-3	-2	nt	nt
CC(NC(=O)CSc1n[nH]c(N)n1)c1ccccc1 (stereo unspecified)	2	-3	-2%	-3	12	-5	nt	nt
Cc1ccc(OCC(=O)Nc2ccc3c(c2)nc(CCN2CCN(c4ccccn4)CC2)n3C)cc1	nt	2	nt	nt	nt	-25	nt	nt
COc1ccc(-c2cc(C(F)(F)F)nc(-n3cc(Br)cn3)n2)cc1	-7	-3	-12%	0	2	0	nt	nt
CCN1C(=O)CSc2ccc(C(=O)NCc3ccccc3)cc21	-14	2	-14%	0	-21	-31	nt	nt
O=C(NC1CCCCCC1)C1c2ccccc2C(=O)N1Cc1cccs1 (stereo unspecified)	-6	2	-12%	0	-11	-4	nt	nt
CCc1ccccc1NC(=O)Nn1cnnc1	-8	0	0%	0	9	-8	nt	nt
CCCN(CCC)CCNC(=O)c1cc2c(-c3ccccc3F)nn(C)c2s1	-16	67*	-15%	43*	42*	?	-3%	?
COc1cccc(NC(=O)/C=C/c2ccccc2[N+](=O)[O-])c1	-21	0	-13%	-1	-5	-28	nt	nt
Cc1cc(C)n(CC(=O)N2CCCC(N3CCN(c4ccccc4C)CC3)C2)n1 (stereo unspecified)	-12	3	-7%	1	-17	19	nt	nt
O=C(Nc1ccc2oc(=O)ccc2c1)c1ccc(-c2cccc([N+](=O)[O-])c2)o1	0	5	-13%	0	6	-5	nt	nt
COc1cc(NC(=O)CCN2CCN(c3ccccc3F)CC2)cc(OC)c1	-11	10	-11%	31*	40*	-16	?	21%
CC(C)(C)OC(=O)[C@H](Cc1ccccc1)NC(=O)c1nc[nH]c1C(=O)N1CCc2ccccc2C1	6	-1	?	0	-28	-9	nt	nt
O=C(NCc1cccc(Cl)c1)c1cnn2c1NC(c1ccco1)CC2C(F)(F)F (stereo unspecified)	2	2	-23%	1	-20	-10	nt	nt
CCCN1CCN(CCCNC(=S)Nc2ccc3nc(N4CCN(CC)CC4)cc(C)c3c2)CC1	-7	-2	-1%	1	-6	-21	nt	nt
C#CCNC(=O)C1=C[C@@H](c2ccc(C#C)cc2)[C@H](CCCO)[C@@H](OCC)O1	1	1	-5%	0	32*	10	5%	-3%
C=CCn1c(NCc2cc(Cl)ccc2O)nc2ccccc21	7	7	?	-1	-20	-7	nt	nt
COc1ccc(C2C=C(c3ccccc3)Nc3nnnn32)cc1 (stereo unspecified)	4	1	167%	nt	nt	-11	-6%	-3%
O=C(c1ccccc1)C1CN(Cc2ccccc2)CCC1(O)c1ccccc1 (stereo unspecified)	-14	2	-18%	65*	45*	-11	-8%	4%
O=c1n(CCCN2CCN(c3cccc(Cl)c3)CC2)nc2ccccn12	-23	-4	-3%	41*	52*	-25	-7%	7%
SMILES	D2 PAM-1	D2 ag-1	Apoferritin bind	D2 ag-2	D2 antagonist	D2 PAM-2	D3 ag	D2 ag-3
CCOC(=O)[C@@H]1[C@H]2COc3ccc(Br)cc3[C@@H]2N2C(=O)N(c3ccc(Br)cc3)C(=O)[C@]12C	-19	-4	-15%	32*	9	-1	-1%	7%
CCCNC(=O)C(Cc1ccc(I)cc1)NC(=O)c1ccc(C#N)cc1 (stereo unspecified)	-3	-3	nt	0	-2	-4	-8%	-2%
CC(C)(C)NCC(O)COc1ccccc1C(=O)CCc1ccccc1 (stereo unspecified)	-5	-3	-14%	0	19	-10	nt	nt
Cc1cc(C)nc(-n2ncc3c2CC(c2ccccc2)CC3=O)n1 (stereo unspecified)	-21	2	-18%	48*	-9	-3	-2%	-2%
CCOC(=O)N1CCC(NC(=O)c2ccccc2C(=O)O)CC1	-1	-1	-1%	0	-6	0	nt	nt
O=[N+]([O-])c1ccc(N2CCN(Cc3cccc([N+](=O)[O-])c3)CC2)cc1	-10	-4	?	2	-1	-5	nt	nt
COc1ccc(OCCC(=O)OCC(=O)NC(=O)NC(C)(C)C)cc1	-4	-1	?	0	9	2	nt	nt
Cc1ccc(-c2csc3n[nH]c(=S)n23)cc1	-5	5	-9%	0	-12	0	nt	nt
O=[N+]([O-])c1cccc(-c2ccc(CN3CCN(c4ccccc4)CC3)o2)c1	-22	4	?	52*	47*	-16	3%	14%
CCCCOc1ccc(C(=O)NCC(=O)N2CCN(Cc3ccc4c(c3)OCO4)CC2)cc1	3	-7	nt	0	-4	-2	nt	nt
CC(C)C(C(=O)Nc1ccc(N2CCOCC2)cc1)N1C(=O)c2ccccc2C1=O (stereo unspecified)	2	1	-14%	0	19	16	4%	4%
NC(=S)N/N=C/c1cccc(O)c1O	-2	2	2%	0	-6	16	nt	nt
O=C(O)CC(c1ccc(Cl)cc1)N1Cc2ccccc2C1=O (stereo unspecified)	3	-3	0%	-2	-24	1	nt	nt
